# Source: PubChem BioAssay AID488922 (Johns Hopkins Ion Channel Center, 2010)
# About 3,800 (1.2%) of roughly 310,000 compounds were called active.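 The calls were made as follows: active = ratio B-score over 3 SD below the library mean, with starting fluorescence within 5 SD of its mean; inactive = the rest, inconclusive results apart.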 The sample as a whole holds a higher share of actives than the screen did.
# Target: Potassium channel subfamily K member 9 (Homo sapiens) (UniProt Q9NPC2)
# Assay: blockers of human TASK-3 (KCNK9) channel – HEK293 cells, thallium flux, primary screen (AID 488922);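 as to B-score: negative B-score means less thallium flux so channel inhibition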
# Conditions: HEK293 KCNK9, FluxOR thallium flux fluorescence, at 10 µM; hits give low values
# Potassium channel subfamily K member 9 (Homo sapiens), sequence (Q9NPC2 whole entry, looked up): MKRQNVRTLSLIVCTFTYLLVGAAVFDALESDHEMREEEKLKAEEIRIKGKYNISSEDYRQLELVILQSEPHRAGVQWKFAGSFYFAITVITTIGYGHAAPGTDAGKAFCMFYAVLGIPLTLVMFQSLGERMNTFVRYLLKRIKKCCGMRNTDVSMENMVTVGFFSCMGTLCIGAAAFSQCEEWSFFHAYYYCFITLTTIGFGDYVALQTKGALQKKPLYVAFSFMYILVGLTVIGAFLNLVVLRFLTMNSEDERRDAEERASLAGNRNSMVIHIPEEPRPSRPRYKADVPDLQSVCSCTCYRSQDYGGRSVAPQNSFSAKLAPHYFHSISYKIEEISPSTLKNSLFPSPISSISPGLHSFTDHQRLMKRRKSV
row,Structure (SMILES),B-score
1,Cc1c(NC(=O)c2cc(-c3ccc(Cl)s3)nc3ccccc23)c(=O)n(-c2ccccc2)n1C,inactive
2,CCc1nnc(NC(=O)CSc2nc(SC)ns2)s1,inactive
3,Cc1ccc(C(=O)OCC(=O)N2CC(C)CC(C)C2)cc1S(=O)(=O)N1CCCCC1 (centres undefined),inactive
4,O=S(=O)(NCc1ccc(Cl)cc1Cl)c1cccs1,inactive
5,Cc1cccc2[nH]c(CN(C)C(=O)C3CCC(=O)N(CCc4ccccc4)C3)nc12 (centres undefined),inactive
6,CC[n+]1cc(C)ccc1/C=C/c1ccc(N(C)C)cc1,-6.65 (active)
7,CCCSc1nc(NCc2ccco2)c2c3c(sc2n1)COC(C)(CC)C3 (centres undefined),-9.18 (active)
8,Cc1ccc(C)c(Cn2cnc3c(oc4ccccc43)c2=O)c1,inactive
9,O=C(COC(=O)/C(=C/c1cccs1)c1cccs1)NCc1ccccc1Cl,-9.72 (active)
10,COc1cc(NC(=O)c2ccccc2)c(OC)cc1NC(=O)Cc1ccccc1,inactive
11,Cc1nc2ccccc2nc1N/N=C/c1ccc(O)cc1O,inactive
12,O=C(c1ccc(Br)o1)N1CCN(CCOc2ccccc2)CC1,inactive
13,O=C(CN1CCN(c2nc(-c3ccccc3)cs2)CC1)NCc1ccc2c(c1)OCO2,inactive
14,O=C(NCCCO)/C(=C\C=C\c1ccccc1)NC(=O)c1ccccc1Cl,inactive
15,Cc1ccc2nc3c(cc(C(=O)NCCc4ccccc4)c(=N)n3CC3CCCO3)c(=O)n2c1 (centres undefined),inactive
16,COc1cccc(-c2nn(C)c3sc(C(=O)N4CCN(c5ccccc5)CC4)cc23)c1,-9.93 (active)
17,O=C(/C=C/c1ccc(N2CCOCC2)cc1)c1ccccc1,inactive
18,CCSc1nsc(NC(=O)Nc2cccc(C(C)=O)c2)n1,inactive
19,C=CCNC(=O)COC(=O)c1ccccc1C(=O)N(C)C1CCCCC1,-6.84 (active)
20,CCN(C(=O)COC(=O)c1cc(NS(=O)(=O)c2ccc(Cl)c([N+](=O)[O-])c2)ccc1O)C1CCCCC1,inactive
21,NC(=O)C1=C[C@@H](c2csc3ccccc23)C[C@@H](OCc2ccc(CO)cc2)O1,inactive
22,COc1ccc2[nH]c(=O)c(CN(Cc3nnnn3CCc3ccccc3)CC3CCCO3)cc2c1 (centres undefined),inactive

row,Structure (SMILES),B-score
1,Cc1ccc(-c2cc(C(=O)N/N=C/C=C/c3ccco3)c3ccccc3n2)cc1C,inactive
2,CC(C)CCNC(=O)CN(C(=O)Cn1nnc(-c2ccc(F)cc2)n1)C1CCCC1,inactive
3,CCc1ccc(N(CC)c2ncnc3nc[nH]c23)cc1,inactive
4,O=C(NNS(=O)(=O)c1ccc(F)cc1)c1ccc([N+](=O)[O-])cc1Cl,inactive
5,CCOc1ncccc1C(=O)NNC(=O)c1cccc(S(=O)(=O)Nc2ccccc2OC)c1,inactive
6,CCOC(=O)c1[nH]c(C)c(C(=O)OCC(=O)N2c3ccccc3CC2C)c1C (centres undefined),inactive
7,COCCNc1ncnc2c1nc1n2CCCC1,inactive
8,CN(C(=O)CCN1C(=O)/C(=C/c2ccccc2F)SC1=S)C1CCS(=O)(=O)C1 (centres undefined),inactive
9,COc1ccc(NC(=O)C(CC(C)C)NS(=O)(=O)c2ccc3c(c2)CCN3C(C)=O)cc1OC (centres undefined),inactive
10,COC(=O)c1ccccc1Sc1c(/C=N/OCc2ccc(Cl)cc2)c(C(F)(F)F)nn1C,inactive
11,CCOC(=O)Cc1csc(SCC(=O)NC(C)C23CC4CC(CC(C4)C2)C3)n1 (centres undefined),inactive
12,c1ccc(C2c3[nH]c4ccccc4c3CCN2Cc2cccn2-c2cccnc2)nc1 (centres undefined),inactive
13,O=C(NCCCO)c1cc2c([nH]c3ccccc32)c(-c2ccc(F)cc2)n1,inactive
14,CC(c1ccco1)N(C(=O)Nc1ccccc1)C1CCCCC1 (centres undefined),inactive
15,Cc1cccc(N2CCN(C(c3ccc(N(C)C)cc3)c3nnnn3C(C)(C)C)CC2)c1C (centres undefined),-7.3 (active)
16,CCC1CCC/C1=N\NC(=O)c1ccc(Cl)cc1 (centres undefined),inactive
17,CCOc1ncccc1C(=O)NCCc1ccc(OC)cc1,inactive
18,Brc1ccc(C2CC(c3ccccc3)=Nc3ccccc3N2)cc1 (centres undefined),-9.6 (active)
19,O=C(O)/C=C/C(=O)NNc1ccc([N+](=O)[O-])cc1,inactive
20,CCCNC(=O)CN(Cc1ccccc1F)S(=O)(=O)c1ccc(C)cc1,inactive
21,CCOCN(C(=O)Cn1c(C(C)O)nc2ccccc21)c1c(C)cccc1CC (centres undefined),inactive
22,CN(C)Cc1ccccc1C1(O)c2ccccc2CSc2ccccc21 (centres undefined),-6.84 (active)

row,Structure (SMILES),B-score
1,COc1ccc(C(CCN(Cc2ccc(OC)c(OC)c2)C(=O)CCl)c2ccccc2)cc1 (centres undefined),-11 (active)
2,Cc1cc(Cl)ccc1C(=O)C1CCCN(C(=O)CCN2CCCO2)C1 (centres undefined),inactive
3,Cc1c(C(=O)Nc2ccccn2)oc2ccc(Br)cc12,-9.33 (active)
4,O=C(c1cc(-c2ccc(O)cc2)on1)N1CCCc2ccccc21,inactive
5,O=C(CCl)NNc1nc(-c2ccccc2)c2cc(Cl)ccc2n1,inactive
6,COC(=O)C1C(=O)NCC1c1ccc(C)cc1 (centres undefined),inactive
7,Cc1c(C(=O)NCCCc2ccccc2)cccc1[N+](=O)[O-],inactive
8,CCn1c(Cc2cccs2)nnc1SCC(=O)c1ccc(C)cc1,inactive
9,CCOc1ccc(-n2c(SCC(=O)NC3CCS(=O)(=O)C3)nnc2-c2cccnc2)cc1 (centres undefined),inactive
10,COc1ccc2c(c1)C(c1cccs1)=NNC(c1cccnc1)=N2,-13 (active)
11,CCOc1ccc2c(c1)C(c1ccc(C)cc1)=NNC(c1ccc(C)cc1)=N2,inactive
12,CC(=O)Nc1ccc(S(=O)(=O)N2CCC(NC(=O)c3ccccc3)CC2)cc1,inactive
13,CCCn1c(SCC(=O)Nc2ccc(C)c(S(=O)(=O)N3CCOCC3)c2)n[nH]c1=O,inactive
14,COc1ccc(-c2noc(COc3ccc(Cl)c(C)c3)n2)cc1,inactive
15,Cc1ccc(C)c(NC(=O)CSc2nnc(Cc3cccn3C)n2-c2ccc(F)cc2)c1,inactive
16,COc1ccc(Cl)cc1NC(=O)CCN1CCOCC1,inactive
17,COCCNC(=O)Cn1cc(C(=O)c2cccs2)c2ccccc21,inactive
18,CCc1cc2c(=O)n(-c3ccccc3)c(SCC(=O)O)nc2s1,inactive
19,CCC(C)NC(=O)CN(C1CCCCC1)S(C)(=O)=O (centres undefined),inactive
20,COc1ccc(/C=N/NC(=O)c2ccccc2)cc1OS(=O)(=O)c1ccccc1,inactive
